ST2 inh: IL1RL1 inhibition; Q01638; AlphaLISA ST2-Fc/biotin-IL-33 interaction, 1 h; inhibition, % for hits at 17 µM; hit rate 2.3% among 78,000; in the data active = inhibition above about 30%
Target sequence (Q01638 whole entry, looked up): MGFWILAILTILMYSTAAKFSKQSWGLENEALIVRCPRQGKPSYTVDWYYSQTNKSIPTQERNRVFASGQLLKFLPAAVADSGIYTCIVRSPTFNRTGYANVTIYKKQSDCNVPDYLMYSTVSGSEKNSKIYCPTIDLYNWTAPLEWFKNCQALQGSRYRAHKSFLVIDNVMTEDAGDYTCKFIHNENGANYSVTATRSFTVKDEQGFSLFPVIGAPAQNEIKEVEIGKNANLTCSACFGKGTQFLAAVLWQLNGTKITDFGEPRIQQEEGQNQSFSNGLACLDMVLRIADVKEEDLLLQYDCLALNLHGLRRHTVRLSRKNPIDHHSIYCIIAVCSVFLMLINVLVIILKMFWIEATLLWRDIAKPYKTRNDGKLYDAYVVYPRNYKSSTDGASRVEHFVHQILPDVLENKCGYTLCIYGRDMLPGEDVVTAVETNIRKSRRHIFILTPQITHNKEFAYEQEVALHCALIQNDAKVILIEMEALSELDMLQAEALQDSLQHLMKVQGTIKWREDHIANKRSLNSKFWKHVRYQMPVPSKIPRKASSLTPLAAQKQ
The depositor's hits bear a star; i = inactive; ! = a repeat was not active. Shown is part of a subset that was picked to be rich in hits.

SMILES	ST2 inh
O=C(Nc1ccccc1F)c1cc2ccccn2n1	i
CC1CCC2C(=O)N(c3ccc(Cl)c(Cl)c3)C(=O)C2C1 (configuration not stated)	i
CCc1ccc(C2=C/C(=C/c3cc(OC)ccc3OC)C(=O)O2)cc1	38%*
CNc1ccnc(N2CCC(C(O)c3cccnc3)CC2)n1 (configuration not stated)	i
COc1ccccc1N1CCN([C@@H]2[C@H](O)[C@H](CO)O[C@@H]2CNC(=O)c2cccc(F)c2)CC1	i
CN1[C@@H](CCC(=O)NCc2ccc(F)cc2)CNC(=O)[C@@H]2[C@H]1CCN2C1CCCCC1	i
CCN(CC)c1ccc(C=Nc2cc(Cl)ccc2O)c(O)c1	i
COc1ccc(OCc2nc3ccccc3[nH]2)cc1	i
CCOc1ccc(NC(=O)Cc2ccccc2)cc1	i
COc1ccccc1OCC(=O)Nc1ccc(OCC(=O)O)cc1	i
O=C(Nc1ccccc1Br)c1ccccc1F	i
CCOc1ccc(-c2csc(-c3cc4cccc(OC)c4oc3=O)n2)cc1	i
CCN(CCNC(=O)CN1C(=O)/C(=C/c2ccccc2F)Sc2ccccc21)c1ccccc1	42%*
Cc1cc(N(C)C)nc(Nc2ccc(NC(=O)c3c(F)cccc3F)cc2)n1	i
CCC(C)NC(=O)C1(O)c2cc(Br)ccc2NC(=O)N1c1ccccc1 (configuration not stated)	i
CCCS(=O)(=O)N1CCCC(C(=O)NCCCSC2CCCCC2)C1 (configuration not stated)	i
COC(=O)[C@@H]1Cc2ncn(C)c2CN1S(=O)(=O)c1ccc(C#N)cc1	i
CCCSc1nnc2c(n1)OC(c1ccccc1O)Nc1ccccc1-2 (configuration not stated)	i
Cc1cc(-n2ccnc2C)n2c(nc3ccccc32)c1C#N	i
c1ccc(-c2nc3sccn3c2Nc2ccc3c(c2)OCCO3)cc1	i
COc1ccc(C(=O)Nc2nnc(C(C)(C)C)s2)cc1[N+](=O)[O-]	i
O=C(NCC1(c2ccccc2)CCOCC1)c1ccccc1[N+](=O)[O-]	i
Cc1nc(N2CCOCC2)c2c(C)c(C(=O)N3CCC(C)CC3)sc2n1	i
COc1ccc(NC(=O)c2ccc(-c3ccccc3)cc2)c([N+](=O)[O-])c1	i
O=S(=O)(Nc1ccc(F)c(Cl)c1)c1cccs1	i
SMILES	ST2 inh
CCc1cc2c(=O)c(-c3nc4ccccc4s3)coc2cc1OC	i
N#C/C(=C\c1ccccc1[N+](=O)[O-])c1nc(-c2ccc(Cl)c(Cl)c2)cs1	i
COc1ccc(NC(=O)NC2CCCN(C3CCCCCC3)C2)cc1OC (configuration not stated)	i
CN(C)C(C(=O)N1C[C@@H]2[C@H](C1)[C@H]1CC[C@@H]2O1)c1ccc2c(c1)OCO2 (some centres not stated)	50%*
COC(=O)Oc1cc2oc(=O)sc2cc1Cl	i
CC(=O)N1CCc2cc(N=Cc3cc([N+](=O)[O-])ccc3O)ccc21	i
N#C/C(=C\c1ccc(Cl)cc1)c1nc(-c2ccccc2)cs1	51%*
CC1CCN(C(=O)Cn2c(=O)n(-c3ccc(F)cc3F)c(=O)c3sccc32)CC1	i
COC(=O)C1=C(NC(=O)c2ccccc2F)CCS1	39%*
CCc1cc2c(=O)c(-c3ccc(Cl)cc3)coc2cc1O	i
O=C(CC(=O)c1ccc([N+](=O)[O-])cc1)c1ccccc1	i
Cc1nc2c(ccc3nc(NC(=O)c4ccc5c(c4)OCCO5)sc32)s1	i
COc1ccc(Cl)cc1NC(=O)CSc1ccccc1	i
COc1ccc(C2CC(=O)C3=C(C2)Nc2ccccc2NC3c2cc(OC)c(O)c(OC)c2)cc1 (configuration not stated)	i
Cc1ccccc1C(=O)N(C(C)C)C(C)C	i
Cc1onc(-c2ccccc2)c1C(=O)Nc1cc(Cl)c(Cl)cc1Cl	i
COc1cccc(/C=C2\N=C(SC)SC2=O)c1OCc1ccccc1	40%*
CCOc1ccc(-c2nnc3cccc(Cl)n23)cc1OC	41%*
COc1cc(CN2CCN(c3ncccn3)CC2)c([N+](=O)[O-])cc1OC	i
Cc1ccccc1Cn1c(-c2ccccc2F)nc2ccccc2c1=O	i
c1cnc(-c2cc(NC3CCNCC3)nc3[nH]ccc23)cn1	33%*
Cc1noc(C)c1CNC(C)CCn1cccn1 (configuration not stated)	i
CC1CC(Nc2ccccc2)c2ccccc2N1C(=O)c1ccc([N+](=O)[O-])cc1 (configuration not stated)	i
CCOC(=O)Oc1c(Cl)cc2oc(=O)sc2c1Cl	i
COc1cccc(N2CCN(C3CCC(C)C3)CC2)c1 (configuration not stated)	31%*
SMILES	ST2 inh
COc1ccc(Cl)cc1NC(=O)c1cccs1	i
CCCn1cnc2c1CN(C(=O)c1ccc(C(F)(F)F)cc1)[C@H](C(=O)OC)C2	i
CCCc1nc2nc[nH]n2c(=O)c1NC(=O)Nc1ccccc1Br	i
O=[N+]([O-])c1cccc2ccc(Nc3ccccn3)nc12	31%*
Cc1nnsc1CN(C)C(=O)c1cc(-c2cccn2C)n[nH]1	i
CCOc1cc2c(cc1OCC)C1C(C(=O)NC(C)CC)c3ccccc3C(=O)N1CC2 (configuration not stated)	i
C=CCOc1ccc(C2C(C(=O)OC(C)C)=C(C)N=C3SCCC(=O)N32)cc1 (configuration not stated)	i
CC(C)CN1CCC(C(=O)NCc2ccccn2)CC1	i
O=C(Nc1ccccc1-c1ccccc1NC(=O)c1ccc(F)cc1)c1ccc(F)cc1	i
Cc1cc(C)n(CCCC(=O)N2CCNCC2C(=O)N2CCOCC2)n1 (configuration not stated)	i
CC(=O)N1C[C@@H]2OCC(=O)N(C(C)C)[C@@H]2C1	i
COc1ccc(NC(=O)CN2C(=O)C(=O)c3ccccc32)c(OC)c1	i
CCOC(=O)C1(CC2CC2)CCN(Cc2ccc(SC)cc2)CC1	i
O=C(CSc1nc2ccccc2o1)Nc1cccc(C(=O)O)c1	i
COc1cc(/C=C2\Sc3ccccc3C2=O)cc([N+](=O)[O-])c1O	30%*
C=C(C)CN(CC)Cc1ccccc1O	i
CN(Cc1cc(C(C)(C)C)n[nH]1)C(=O)c1cn2c3c(cccc3c1=O)CC2	i
COc1ccc(-n2nc(C(=O)NCC3CCCO3)c3c4ccccc4n(C)c3c2=O)cc1Cl (configuration not stated)	i
O[C@H]1[C@H](NCc2ccc(OC(F)(F)F)cc2)[C@H]2CO[C@H](O2)[C@@H]1N1CCOCC1	64%*
Cc1ccc(NC(=NS(=O)(=O)c2ccccc2)c2ccccc2)cc1	i
COc1cc2c(cc1OC)C(C(=O)Nc1ccc(C)c(F)c1)C(c1cccs1)N(C)C2=O (configuration not stated)	i
COc1ccc(S(=O)(=O)N=C2C=C(Nc3cccc(C)c3)C(=O)c3ccccc32)cc1	79%*
Cn1c(NCc2cc(Br)ccc2O)nc2ccccc21	i
CN1C[C@@H](NS(=O)(=O)c2ccc(Cl)cc2)C[C@H]1c1nc(-c2ccccc2)no1	i
COc1cccc2ccc(/C=C/c3ccc4c(c3)OCO4)nc12	i
Cc1ccc(NC(=O)c2cc3cc(Br)ccc3oc2=O)cc1C	i
CCc1ccc(-c2cn3c(C(=O)N4[C@@H]5CC[C@H]4CNC(=O)C5)csc3n2)cc1	36%*
CC1(C)CC(NC(=O)CC2CCCCC2)CC(C)(C)N1	34%*

Source: PubChem BioAssay
